# According to PubChem BioAssay (NCATS):
# Results filed as inconclusive are left out. Active and inactive are the calls of the source. Calls follow the shape of the dose curve; as a rule, active = well fitted inhibition curve with a large enough effect; inconclusive = small, poorly fitted or top-dose-only effect; inactive = flat fitted curve, though single readings scatter.
# System: NIH3T3
# Assay: qHTS assay to identify novel small-molecules to repurpose for Merkel cell carcinoma treatment (AID 1296009); also: nearly all actives have a fitted effect of over 60% in size
# Conditions: MCC and control cell lines, CellTiter-Glo viability, 72 h; at 44.8 µM (top of the series) unless noted
# How it was run: (§1)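 72 hr, 37 degree celsius; NPC 8-pt / MIPE 11-pt dose response; compound pinned in DMSO; CellTiter-Glo, 10 min RT, luminescence; normalized to no-cell and DMSO controls.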
# % is scaled to controls: 0 for no effect and ±100 for the full control effect; potency is read from the fitted curve at half-maximal effect.
row,SMILES,outcome
1,O=C(O)Cc1ccc2c(c1)C(=O)c1ccccc1CO2,inactive
2,CN(CCCOc1ccc(Cc2ccccc2)cc1)CCC(=O)O,inactive
3,CCCCCCCCCCCCCCCC(=O)OC(C)C,inactive
4,O=C1CN(/N=C/c2ccc([N+](=O)[O-])o2)C(=O)N1,inactive
5,CC(=O)c1ccc(OCC(=O)N2CCCCC2)cc1,inactive
6,Nc1ccc(C(=O)O)c(O)c1,inactive
7,COc1cc(/C=C/C(=O)N2CCN(CC(=O)N3CCCC3)CC2)cc(OC)c1OC,inactive

# System: UISO
# Assay: as above
# Conditions: MCC and control cell lines, CellTiter-Glo viability, 72 h; series mostly up to 46 µM; activity change, negative = cytotoxicity: at the top concentration
# How it was run: as §1
SMILES,Potency,"activity change, negative = cytotoxicity"
COC(=O)c1nc(Cl)c(Cl)nc1N,6.68 µM (active),–
O=C(O)Cc1ccc2c(c1)C(=O)c1ccccc1CO2,–,3.41% (inactive)
O=C(O)/C=C\C(=O)O,–,11.8% (inactive)
CN(C)[C@@H]1C(=O)C(C(=O)NCN2CCCC2)=C(O)[C@@]2(O)C(=O)C3=C(O)c4c(O)cccc4[C@@](C)(O)C3C[C@@H]12 (stereo partly drawn),–,1.28% (inactive)
Cc1[nH]cnc1CN1CCc2c(c3ccccc3n2C)C1=O,–,25.1% (inactive)
O=C(O)Cc1ccc(-c2ccccc2)cc1,–,25.5% (inactive)
CNC(=O)c1c(I)c(NC(=O)CCCCC(=O)Nc2c(I)c(C(=O)O)c(I)c(C(=O)NC)c2I)c(I)c(C(=O)O)c1I,–,-0.436% (inactive)
COc1cccc2c1C(=O)c1c(O)c3c(c(O)c1C2=O)C[C@@](O)(C(=O)CO)C[C@@H]3O[C@H]1C[C@H](N)[C@H](O[C@@H]2CCCCO2)[C@H](C)O1,2.99 µM (active),–
N=C1N=C(N)c2cc3ccccc3cc21,24.3 µM (active),–
O=C(CCN1CCN(CCO)CC1)N1c2ccccc2Sc2ccc(C(F)(F)F)cc21,–,15.2% (inactive)
CC(C)(C)c1nnc(NS(=O)(=O)c2ccc(N)cc2)s1,–,-1.56% (inactive)
CCCCCCCCCCCCOCCO,–,10.3% (inactive)
CCCCCCCCCCCCCCCC(=O)OC(C)C,–,13.8% (inactive)
COC(=O)C1=C(C)NC(C)=C(C(=O)OCC(C)C)C1c1ccccc1[N+](=O)[O-] (stereo not drawn),23.7 µM (active),–
Oc1c(Br)cc(Br)c2cccnc12,7.5 µM (active),–
COc1ccnc2c1CCCCC2S(=O)c1nc2ccccc2[nH]1 (stereo not drawn),–,-21.7% (inactive)
CCCCC1C(=O)N(c2ccccc2)N(c2ccc(O)cc2)C1=O (stereo not drawn),6.68 µM (active),–
Cc1c(N)c(=O)n(-c2ccccc2)n1C,–,-11% (inactive)
O=C(OCc1ccccc1)c1ccccc1,–,12.5% (inactive)
[O-][n+]1ccccc1SSc1cccc[n+]1[O-],0.092 µM (active),–
O=C(O)c1ccccc1Nc1cccc(C(F)(F)F)c1,–,14.1% (inactive)
CC1(C)S[C@@H]2[C@H](NC(=O)[C@H](N)c3ccccc3)C(=O)N2[C@H]1C(=O)O,–,26.3% (inactive)
CC(C(=O)O)c1ccc(C(=O)c2ccccc2)s1 (stereo not drawn),–,26% (inactive)
CCCCCCCC/C=C/C(=O)O,–,10.8% (inactive)
CC(=O)c1ccc(OCC(=O)N2CCCCC2)cc1,–,36.8% (inactive)
Nc1ccc(C(=O)O)c(O)c1,–,18.8% (inactive)
